Results on ten sequences are retold here after publication PMC8384837, “Expanding the binding specificity for RNA recognition by a PUF domain”.

Experiment in all cases: yeast three-hybrid, YBZ-1, SC-Leu-His + 0.5 mM 3-AT, 4 days
Holding throughout (settings): tags: N-Gal4 AD-HA kept; label: inside an RPR1-promoter hybrid RNA with tandem MS2 sites; ssRNA

In test [1] the target is PUM1 PUF domain R8-KYV (Homo sapiens, UniProt Q14671 828-1176, N1122K;Q1126V). An outline of the steps: (§1)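 Repeat regions from input (SC-Leu) and selection (SC-Leu-His + 0.5 mM 3-AT) plates were PCR-amplified and Illumina-sequenced after four days of growth. The cells were strain YBZ-1 with a LexA–MS2 coat fusion and a HIS3 reporter, co-expressing Pumilio-1 PUF domain libraries and matching RNA elements from a centromeric plasmid. The interaction score is the log change in variant frequency from input to selection, taken in log2 with a pseudocount of 1 for absent variants.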

The target in test [2] is PUM1 PUF domain R4-MNR (Homo sapiens, UniProt Q14671 828-1176, N971M;H972N;Q975R). In outline: as §1
Test [3] concerns the target PUM1 PUF domain R4-PYE (Homo sapiens, UniProt Q14671 828-1176, N971P;H972Y;Q975E). An outline of the steps: as §1
Test [4] has as its target PUM1 PUF domain R3-MRA (Homo sapiens, UniProt Q14671 828-1176, C935M;Q939A). An outline of the steps:
as §1

Test [5] concerns the target PUM1 PUF domain R5-LYE (Homo sapiens, UniProt Q14671 828-1176, C1007L;R1008Y;Q1011E). In outline: as §1
Test [6] concerns the target PUM1 PUF domain R8-EWR (Homo sapiens, UniProt Q14671 828-1176, N1122E;Y1123W;Q1126R). In outline: as §1
In test [7] the target is T1, PUM1 PUF domain R6-GWM (Homo sapiens, UniProt Q14671 828-1176, N1043G;Y1044W;Q1047M).
T1 sequence: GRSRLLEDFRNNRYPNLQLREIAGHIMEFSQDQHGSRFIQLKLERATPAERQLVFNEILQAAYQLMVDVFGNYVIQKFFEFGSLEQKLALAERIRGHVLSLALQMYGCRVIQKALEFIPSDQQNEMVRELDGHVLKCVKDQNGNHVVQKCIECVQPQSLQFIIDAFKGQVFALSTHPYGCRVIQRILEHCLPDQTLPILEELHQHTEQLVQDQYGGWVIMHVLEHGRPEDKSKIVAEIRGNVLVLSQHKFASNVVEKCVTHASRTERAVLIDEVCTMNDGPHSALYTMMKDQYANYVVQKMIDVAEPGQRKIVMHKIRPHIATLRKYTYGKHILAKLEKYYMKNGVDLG
An outline of the steps:
as §1

Test [8] addresses PUM1 PUF domain R2-SWW (Homo sapiens, UniProt Q14671 828-1176, N899S;Y900W;Q903W). An outline of the steps: as §1
The target in test [9] is PUM1 PUF domain R5-SGK (Homo sapiens, UniProt Q14671 828-1176, C1007S;R1008G;Q1011K). An outline of the steps: as §1
Test [10] has as its target PUM1 PUF domain R5-KSR (Homo sapiens, UniProt Q14671 828-1176, C1007K;R1008S;Q1011R). An outline of the steps: as §1

Regarding “GGCUAGAACUAGUGGAUCCCCCGGCGCCCGGCGGCUCGAGCCCGGGUAAGGGUAAAUAGUCUGCAUGCCGCCGGGCGCCAUGCCUGCAGGUCGACUCUAGAAAACAUG”, the binding signal in test [1] is 3.44 log2 enrichment (interaction score).

Take “GGCUAGAACUAGUGGAUCCCCCGGCGCCCGGCGGCUCGAGCCCGGGUAAGUGUAUAUAGUCUGCAUGCCGCCGGGCGCCAUGCCUGCAGGUCGACUCUAGAAAACAUG”: the results for the binding signal in test [2] and in test [3] were 4.01 log2 enrichment (interaction score) and 4.08 log2 enrichment (interaction score), respectively.

“GGCUAGAACUAGUGGAUCCCCCGGCGCCCGGCGGCUCGAGCCCGGGUAAGUGUAAGUAGUCUGCAUGCCGCCGGGCGCCAUGCCUGCAGGUCGACUCUAGAAAACAUG”: the binding signal in test [4] was 5.2 log2 enrichment (interaction score).

On to “GGCUAGAACUAGUGGAUCCCCCGGCGCCCGGCGGCUCGAGCCCGGGUAAGUGUAAAUAGUCUGCAUGCCGCCGGGCGCCAUGCCUGCAGGUCGACUCUAGAAAACAUG”, for which the binding signal in test [1] is 2.77 log2 enrichment (interaction score); in test [5], 3.07 log2 enrichment (interaction score); in test [6], 1.16 log2 enrichment (interaction score); in [7], 2.52 log2 enrichment (interaction score).

“GGCUAGAACUAGUGGAUCCCCCGGCGCCCGGCGGCUCGAGCCCGGGUAAGUGUAAAAAGUCUGCAUGCCGCCGGGCGCCAUGCCUGCAGGUCGACUCUAGAAAACAUG”: in [8], the binding signal is 3.5 log2 enrichment (interaction score).

Take “GGCUAGAACUAGUGGAUCCCCCGGCGCCCGGCGGCUCGAGCCCGGGUAAGUGUUAAUAGUCUGCAUGCCGCCGGGCGCCAUGCCUGCAGGUCGACUCUAGAAAACAUG”: the binding signal in test [9] is 2.15 log2 enrichment (interaction score); in test [10], 2.77 log2 enrichment (interaction score). “GGCUAGAACUAGUGGAUCCCCCGGCGCCCGGCGGCUCGAGCCCGGGUAAGUGUCAAUAGUCUGCAUGCCGCCGGGCGCCAUGCCUGCAGGUCGACUCUAGAAAACAUG”: the binding signal in test [9] was 0.9 log2 enrichment (interaction score); in test [10] it was 4.35 log2 enrichment (interaction score).

For the sequence “GGCUAGAACUAGUGGAUCCCCCGGCGCCCGGCGGCUCGAGCCCGGGUAAGUGUAAUUAGUCUGCAUGCCGCCGGGCGCCAUGCCUGCAGGUCGACUCUAGAAAACAUG”, the binding signal in [4] is 2.68 log2 enrichment (interaction score).

With “GGCUAGAACUAGUGGAUCCCCCGGCGCCCGGCGGCUCGAGCCCGGGUAAGCGUAAAUAGUCUGCAUGCCGCCGGGCGCCAUGCCUGCAGGUCGACUCUAGAAAACAUG”, the binding signal is 2.16 log2 enrichment (interaction score) in test [1] and 2.45 log2 enrichment (interaction score) in test [6]. As to “GGCUAGAACUAGUGGAUCCCCCGGCGCCCGGCGGCUCGAGCCCGGGUAAGUGUACAUAGUCUGCAUGCCGCCGGGCGCCAUGCCUGCAGGUCGACUCUAGAAAACAUG”, the binding signal is 3.28 log2 enrichment (interaction score) in test [2] and 0.65 log2 enrichment (interaction score) in test [3].
